# Source: PubChem BioAssay (NCATS)
# Values joined by “and” are separate entries in the source; they are usually repeats but may differ in a detail not shown here. Equal entries are not always repeated. Inconclusive results are not listed. Where a call stands in place of a potency, no number is given. Active and inactive are the calls of the source. Unless noted, the call rests on the fitted dose curve.
# Tests used:
# [1] = Cell Viability - MRC5 (AID 434); details: MRC5 lung fibroblast viability, qHTS;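 further: potency means the concentration at half of the fitted maximal effect; potency reflects cytotoxicity seen as loss of intracellular ATP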
# Method in brief: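 qHTS cytotoxicity in human lung fibroblast MRC5 cells; 40 hr treatment, 37 °C; cellular ATP by luciferase luminescence; DMSO = 0%, 100 uM tamoxifen = 100% inhibition; Hill-fit AC50.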
# [2] = target: Mitogen-activated protein kinase 10 (Mus musculus) (UniProt Q61831); experiment: JNK3 AlphaScreen Assay (AID 530; active means well fitted curve in either direction with a large enough effect, not every such curve was filed as active;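 further: kinase came from lysate of stimulated human HepG2 cells; signal reports phosphorylation of biotinylated GST-cJun 1-79 at Ser73 with 10 µM ATP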); details: JNK3 lysate, c-Jun phosphorylation; series mostly up to 57.1 µM
# Method in brief: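 Compound titrations were preincubated 15 minutes at room temperature with substrate, antibody and pre-activated JNK3-containing HepG2 lysate. Reactions were started with 10 uM ATP and stopped with EDTA-containing bead buffer for AlphaScreen detection.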
# [3] = MultiTox-Fluor Cytotoxicity Assay - LYMP1-002 - Dead Cells (AID 960; active means well fitted curve in the direction sought with a large enough effect; an effect the other way counts as inactive or inconclusive; further: nearly all actives have a fitted effect of over 60% in size; further: potency means the concentration at half of the fitted maximal effect); details: LYMP1-002 lymphoblastoid cells, dead-cell protease fluorescence; series mostly up to 46.1 µM
# Method in brief: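 LYMP1-002 cells 2500/well; 5 hr 37 C pre-incubation; compound 16 hr 37 C; MultiTox-Fluor reagent 60 min RT; dead-cell fluor Ex/Em 485/520. Norm. to DMSO (0%) vs 15 uM tetraoctylammonium bromide (100%); Hill AC50.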
# [4] = target: Estrogen receptor (Homo sapiens) (UniProt P03372); experiment: qHTS assay for small molecule agonists of estrogen receptor alpha signaling (AID 588514); details: ER-alpha-UAS-bla HEK293, beta-lactamase ratio, 18 h; series mostly up to 76.8 µM; further: nearly all actives have a fitted effect of over 70% in size
# Chain of Estrogen receptor (Homo sapiens) (P03372 whole entry, looked up): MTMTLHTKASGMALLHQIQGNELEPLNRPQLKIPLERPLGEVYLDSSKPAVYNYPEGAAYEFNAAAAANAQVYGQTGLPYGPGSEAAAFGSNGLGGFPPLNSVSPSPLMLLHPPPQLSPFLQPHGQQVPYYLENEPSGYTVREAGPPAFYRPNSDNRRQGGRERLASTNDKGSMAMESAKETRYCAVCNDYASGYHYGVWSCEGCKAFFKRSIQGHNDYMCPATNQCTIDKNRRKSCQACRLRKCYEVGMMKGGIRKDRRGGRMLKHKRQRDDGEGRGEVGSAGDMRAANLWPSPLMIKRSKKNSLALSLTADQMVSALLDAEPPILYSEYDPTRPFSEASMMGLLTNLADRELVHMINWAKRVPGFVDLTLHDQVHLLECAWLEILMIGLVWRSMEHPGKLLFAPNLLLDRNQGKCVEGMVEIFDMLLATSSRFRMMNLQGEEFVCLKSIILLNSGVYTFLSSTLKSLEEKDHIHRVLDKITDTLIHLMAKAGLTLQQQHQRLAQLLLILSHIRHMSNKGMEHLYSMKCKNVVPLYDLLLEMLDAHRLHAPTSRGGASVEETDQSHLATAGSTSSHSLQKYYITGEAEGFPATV
# Method in brief: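 Cells were plated at 5000/well, incubated 4 hrs at 37 C, dosed with compound titration series, incubated 18 hrs at 37 C, loaded with CCF4 dye for 2 hrs at RT, then fluorescence was read.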
# [5] = target: Bile acid receptor (Homo sapiens) (UniProt Q96RI1); experiment: qHTS assay for small molecule agonists of farnesoid X receptor signaling (AID 588527); details: HEK293T FXR-UAS-bla, beta-lactamase ratio, 16 h; stronger effect = higher value
# Chain of Bile acid receptor (Homo sapiens) (Q96RI1 whole entry, looked up): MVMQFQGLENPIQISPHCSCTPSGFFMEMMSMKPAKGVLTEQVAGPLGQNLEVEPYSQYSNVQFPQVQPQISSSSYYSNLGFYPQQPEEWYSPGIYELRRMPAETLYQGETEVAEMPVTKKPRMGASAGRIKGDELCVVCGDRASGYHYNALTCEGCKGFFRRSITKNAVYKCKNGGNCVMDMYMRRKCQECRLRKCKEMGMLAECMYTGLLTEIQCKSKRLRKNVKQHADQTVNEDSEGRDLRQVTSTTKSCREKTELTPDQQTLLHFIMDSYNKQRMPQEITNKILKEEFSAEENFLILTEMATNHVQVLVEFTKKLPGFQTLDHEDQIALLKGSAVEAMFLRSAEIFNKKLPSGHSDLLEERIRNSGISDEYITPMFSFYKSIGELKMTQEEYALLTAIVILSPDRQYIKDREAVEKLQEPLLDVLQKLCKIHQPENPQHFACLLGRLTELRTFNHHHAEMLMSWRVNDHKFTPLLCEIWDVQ
# Method in brief: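 Quantitative HTS used FXR-UAS-bla HEK293T cells with 16 h compound incubation at 37 C. EC50 values came from concentration-response curves normalized to chenodeoxycholic acid.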
# [6] = target: Peroxisome proliferator-activated receptor delta (Homo sapiens) (UniProt Q03181); experiment: qHTS assay for small molecule agonists of peroxisome proliferator-activated receptor delta signaling (AID 588534); details: HEK293T PPARdelta-UAS-bla, beta-lactamase ratio, 18 h; series mostly up to 76.7 µM
# Chain of Peroxisome proliferator-activated receptor delta (Homo sapiens) (Q03181 whole entry, looked up): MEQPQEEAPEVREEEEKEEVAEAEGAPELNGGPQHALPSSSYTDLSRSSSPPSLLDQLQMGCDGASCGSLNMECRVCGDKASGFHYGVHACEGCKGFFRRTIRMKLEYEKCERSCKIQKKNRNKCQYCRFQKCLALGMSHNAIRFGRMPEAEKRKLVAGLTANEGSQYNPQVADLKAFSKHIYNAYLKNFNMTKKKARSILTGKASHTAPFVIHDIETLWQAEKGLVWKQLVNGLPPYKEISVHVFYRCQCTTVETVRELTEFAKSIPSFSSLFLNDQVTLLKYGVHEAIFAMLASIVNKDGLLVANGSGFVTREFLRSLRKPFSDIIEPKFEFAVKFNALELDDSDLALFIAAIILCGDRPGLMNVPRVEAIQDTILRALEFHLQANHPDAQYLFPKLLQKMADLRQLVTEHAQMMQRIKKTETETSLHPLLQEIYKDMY
# Method in brief: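 Fluorescence from CCF4 substrate cleavage by beta-lactamase reporter, read 2 hrs at RT, measured agonist activity. Compounds were tested with 18 hrs exposure at 37 C. Concentration-response data fitted to Hill equation.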
# [7] = qHTS assay for small molecule antagonists of peroxisome proliferator-activated receptor delta signaling (AID 588535; active means well fitted inhibition curve with a large enough effect in the signal ratio, with a control signal flat, not every such curve was filed as active; the % refers to the signal ratio;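 on max response: cells co-treated with a PPAR-delta agonist as stimulator during compound exposure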); details: HEK293T PPARd-UAS-bla, beta-lactamase FRET ratio, 18 h; 460 nm channel
# Method in brief: (§1)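 HEK293T PPAR-delta-UAS-bla cells, 4000/well, 2% charcoal/dextran FBS; 5 h 37 C; cpd titration; 18 h 37 C; CCF4 2 h RT; FI 460/530 nm; Hill fit → IC50, efficacy.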
# [8] = target: Peroxisome proliferator-activated receptor delta (Homo sapiens) (UniProt Q03181); experiment: as above; details: HEK293T PPARd-UAS-bla, beta-lactamase FRET ratio, 18 h; series mostly up to 76.7 µM
# Method in brief: as §1
# [9] = target: Vitamin D3 receptor (Homo sapiens) (UniProt P11473); experiment: qHTS assay for small molecule antagonists of vitamin D receptor signaling (AID 588541); details: HEK293T VDR-UAS-bla, beta-lactamase ratio, antagonist mode; series mostly up to 76.7 µM;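 further: receptor activated by calcitriol during compound treatment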
# Chain of Vitamin D3 receptor (Homo sapiens) (P11473 whole entry, looked up): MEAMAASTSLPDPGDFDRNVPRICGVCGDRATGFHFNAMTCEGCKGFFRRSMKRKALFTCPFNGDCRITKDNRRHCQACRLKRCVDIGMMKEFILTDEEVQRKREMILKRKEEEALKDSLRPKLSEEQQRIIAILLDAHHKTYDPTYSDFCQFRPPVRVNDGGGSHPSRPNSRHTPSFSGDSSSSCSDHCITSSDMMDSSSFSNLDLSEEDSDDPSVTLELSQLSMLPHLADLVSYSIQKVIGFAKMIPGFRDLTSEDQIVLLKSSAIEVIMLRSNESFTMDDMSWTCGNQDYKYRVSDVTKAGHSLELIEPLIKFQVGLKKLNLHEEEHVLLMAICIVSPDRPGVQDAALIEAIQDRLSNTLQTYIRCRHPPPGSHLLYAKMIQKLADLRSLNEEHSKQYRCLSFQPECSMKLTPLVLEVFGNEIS
# Method in brief: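 Antagonist-mode beta-lactamase reporter assay: HEK293T VDR-UAS-bla cells were exposed to titrated compound alongside 1-alpha,25-dihydroxyvitamin D3 at 3 nM final for 16 h. Values were normalized to the 50 nM agonist control and DMSO basal, with IC50 and efficacy from Hill equation fits.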
# [10] = target: Vitamin D3 receptor (Homo sapiens) (UniProt P11473); experiment: qHTS assay for small molecule agonists of vitamin D receptor signaling (AID 588543); details: HEK293T VDR-UAS-bla, beta-lactamase ratio, 16 h; series mostly up to 76.8 µM
# Method in brief: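 Reporter cells (HEK293T, VDR-UAS-bla) were seeded in medium with 2% charcoal-stripped serum and incubated 5 h, then compounds in concentration series were added for 16 h at 37 °C. Stimulation was scaled between DMSO basal and 50 nM 1α,25-dihydroxyvitamin D3.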
# [11] = qHTS assay for small molecule agonists of the antioxidant response element (ARE) signaling pathway (AID 651741; active means well fitted activation curve with a large enough effect in the signal ratio; the % refers to the signal ratio; further: potency means the concentration at half of the fitted maximal effect); details: HepG2 ARE-bla reporter, beta-lactamase FRET ratio, 16 h; series mostly up to 96 µM
# Method in brief: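 Quantitative HTS in HepG2 cells stably expressing an ARE-beta-lactamase reporter; 16 h compound exposure at 37 C, followed by 2 h room-temperature incubation with LiveBLAzer B/G FRET substrate and fluorescence measurement.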
# [12] = qHTS assay for small molecule activators of the nuclear factor-kappa B (NF-kB) signaling pathway (AID 651749; active means well fitted activation curve with a large enough effect in the signal ratio; the % refers to the signal ratio); details: NF-kB-bla ME-180 cells, beta-lactamase FRET ratio, 16 h; stronger effect = higher value
# Method in brief: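 Readout: beta-lactamase reporter driven by an NF-kB response element, detected fluorescently as loss of FRET. Cells were the ME-180 line, treated 16 hr at 37C with pin-transferred compound.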
# [13] = qHTS assay for small molecule antagonists of the retinoid-related orphan receptor gamma (ROR-gamma) signaling pathway - cell viability counter screen (AID 720652; active means well fitted curve in the direction sought with a large enough effect in the repeat runs; an effect the other way counts as inactive or inconclusive;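 further: compound exposure lasted 16 hr before ATP read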); details: RORgamma reporter cell line viability counter screen; series mostly up to 92.2 µM
# Method in brief: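 Luminescence from CellTiter-Glo after 30 min at room temperature reported cellular ATP as the cytotoxicity measure. Cells were the CHO reporter line with doxycycline-induced ROR-gamma expression, exposed to compound for 16 hr at 37 C.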
# [14] = Cell Viability - Hek293 (AID 427;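 active means compounds whose dose-response curve shows a full or clear partial loss of cell viability, called from curve shape rather than a numeric limit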;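 further: potency means the concentration at half of the fitted maximal effect; cells exposed to compound for 40 hours at 37 °C before reading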); details: qHTS
# Method in brief: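 AC50 values derive from Hill-modelled concentration-response of ATP-based luminescence, normalized between DMSO-only and 100 uM tamoxifen controls. Cells were exposed in complete culture medium for 40 hr at 37 °C before detection.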
# [15] = Cell Viability - N2a (AID 540; active means well fitted curve in the direction sought with a large enough effect; an effect the other way counts as inactive or inconclusive;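 further: cells exposed to compound for 40 h at 37 °C; nearly all actives have a fitted effect of over 45% in size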); details: N2a mouse neuroblastoma cell viability; activity change, negative = cytotoxicity: at 92.2 µM (top of the series)
# Method in brief: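 Luminescent ATP signal (CellTiter-Glo, 20 min at room temperature) served as the viability read-out after N2a cells were treated with compounds for 40 hours at 37 °C. Concentration-response data were fitted to the Hill equation for AC50.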
# [16] = Cell Viability - H-4-II-E (AID 543; active means well fitted curve in the direction sought with a large enough effect; an effect the other way counts as inactive or inconclusive; further: nearly all actives have a fitted effect of over 35% in size); details: H-4-II-E rat hepatoma viability; series mostly up to 92.2 µM
# Method in brief: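 Luminescent ATP signal (CellTiter-Glo) served as the viability read-out, with cytotoxicity seen as a concentration-dependent ATP drop. Cells were treated for 40 hours in complete medium. AC50 values derive from Hill-equation modelling.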
# [17] = target: Glucocorticoid receptor (Homo sapiens) (UniProt P04150); experiment: qHTS assay for small molecule antagonists of glucocorticoid receptor signaling (AID 588533; active means well fitted inhibition curve with a large enough effect in the signal ratio, with a control signal flat, not every such curve was filed as active; the % refers to the signal ratio;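 further: cells stimulated with 2 nM dexamethasone as agonist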); details: HeLa MMTV-bla, GRE beta-lactamase ratio, antagonist mode, 18 h; series mostly up to 76.8 µM
# Chain of Glucocorticoid receptor (Homo sapiens) (P04150 whole entry, looked up): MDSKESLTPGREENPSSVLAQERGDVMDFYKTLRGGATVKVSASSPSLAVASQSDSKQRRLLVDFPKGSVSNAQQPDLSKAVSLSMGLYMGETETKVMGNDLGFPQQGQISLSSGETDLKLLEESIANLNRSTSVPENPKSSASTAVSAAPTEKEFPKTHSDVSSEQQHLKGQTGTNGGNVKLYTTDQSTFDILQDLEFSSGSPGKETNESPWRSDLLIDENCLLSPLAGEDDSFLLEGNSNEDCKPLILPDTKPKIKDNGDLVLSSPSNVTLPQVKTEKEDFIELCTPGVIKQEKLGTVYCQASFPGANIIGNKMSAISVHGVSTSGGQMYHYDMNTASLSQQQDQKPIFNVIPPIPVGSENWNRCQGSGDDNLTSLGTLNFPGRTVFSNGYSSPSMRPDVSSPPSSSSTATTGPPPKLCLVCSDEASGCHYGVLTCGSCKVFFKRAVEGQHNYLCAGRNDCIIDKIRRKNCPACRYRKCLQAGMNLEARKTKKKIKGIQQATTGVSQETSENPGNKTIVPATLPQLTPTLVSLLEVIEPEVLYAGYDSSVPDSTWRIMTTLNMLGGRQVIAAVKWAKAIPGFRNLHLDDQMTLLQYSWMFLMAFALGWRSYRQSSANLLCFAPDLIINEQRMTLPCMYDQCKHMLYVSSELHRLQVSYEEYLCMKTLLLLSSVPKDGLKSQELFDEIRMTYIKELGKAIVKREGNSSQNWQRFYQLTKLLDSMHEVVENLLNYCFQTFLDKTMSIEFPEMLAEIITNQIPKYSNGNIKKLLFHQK
# Method in brief: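 Antagonist-mode qHTS: compound titrations added to GRE-bla HeLa cells, then dexamethasone 2 nM final; 18 h, 37 C. CCF4 FRET fluorescence normalized to dexamethasone and DMSO; IC50 from Hill fit.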
# [18] = target: Peroxisome proliferator-activated receptor gamma (Homo sapiens) (UniProt P37231); experiment: qHTS assay for small molecule agonists of peroxisome proliferator-activated receptor gamma signaling (AID 588536; active means well fitted curve in the direction sought with a large enough effect in the signal ratio, with a control signal flat, not every such curve was filed as active; the % refers to the signal ratio); details: HEK293 PPARg-UAS-bla, beta-lactamase ratio, 16 h, percent of rosiglitazone response, DMSO as zero; series mostly up to 76.7 µM
# Chain of Peroxisome proliferator-activated receptor gamma (Homo sapiens) (P37231 whole entry, looked up): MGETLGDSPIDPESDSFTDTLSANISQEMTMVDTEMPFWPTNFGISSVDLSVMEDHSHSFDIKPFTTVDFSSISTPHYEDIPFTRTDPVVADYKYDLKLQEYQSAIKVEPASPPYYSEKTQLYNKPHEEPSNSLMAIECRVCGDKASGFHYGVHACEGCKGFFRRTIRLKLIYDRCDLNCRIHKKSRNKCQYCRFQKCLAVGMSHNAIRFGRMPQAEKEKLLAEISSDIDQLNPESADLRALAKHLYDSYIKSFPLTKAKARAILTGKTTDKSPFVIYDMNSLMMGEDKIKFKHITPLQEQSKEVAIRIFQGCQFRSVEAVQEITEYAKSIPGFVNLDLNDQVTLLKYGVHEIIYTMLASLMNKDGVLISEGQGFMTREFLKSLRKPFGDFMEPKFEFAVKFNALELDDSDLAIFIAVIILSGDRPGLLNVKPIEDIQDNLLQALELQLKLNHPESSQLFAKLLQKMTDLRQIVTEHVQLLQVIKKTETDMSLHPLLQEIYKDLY
# Method in brief: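 HEK293 UAS-bla reporter line, 1% charcoal/dextran FBS; titration, 16 h, 37 C; CCF4 loading 2 h RT; fluorescence 460/530 nm. Normalized to rosiglitazone 2 uM = 100%, DMSO = 0%.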
# [19] = target: Glucocorticoid receptor (Homo sapiens) (UniProt P04150); experiment: qHTS assay for small molecule agonists of glucocorticoid receptor signaling (AID 588532; active means well fitted curve in the direction sought with a large enough effect in the signal ratio, with a control signal flat; the % refers to the signal ratio); details: HeLa MMTV-bla, beta-lactamase ratio, agonist, 18 h; stronger effect = higher value; percent of dexamethasone control, DMSO zero
# Method in brief: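 Quantitative HTS using CellSensor MMTV-bla HeLa cells in charcoal/dextran-treated serum; compounds tested up to 92 uM. After 18 h at 37 C, CCF4 dye reported reporter induction.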
# [20] = target: Peroxisome proliferator-activated receptor gamma (Homo sapiens) (UniProt P37231); experiment: qHTS assay for small molecule antagonists of peroxisome proliferator-activated receptor gamma signaling (AID 588537; active means well fitted inhibition curve with a large enough effect in the signal ratio, with a control signal flat, not every such curve was filed as active; the % refers to the signal ratio; further: potency means the concentration at half of the fitted maximal effect); details: HEK293 PPARg-UAS-bla, beta-lactamase ratio, antagonist mode; series mostly up to 76.8 µM
# Method in brief: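 Antagonist mode, beta-lactamase reporter in HEK293; charcoal/dextran FBS 1%; 3000 cells/well, 37 C 6-6.5 h; cpd titration + rosiglitazone 50 nM final, 16 h 37 C; CCF4, 2 h RT; 460/530 nm; Hill fit → IC50, efficacy.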
structure (smiles),measurement,setting,value
Nc1c(Br)cc([N+](=O)[O-])cc1[N+](=O)[O-],Potency,[1],> 92 µM (inactive)
same,Potency,[2],inactive
same,Potency,[3],inactive
same,Potency,[4],inactive
same,activation,[5],0.276% (inactive)
same,outcome,[6],inactive
same,max response,[7],33.6%
same,outcome,[8],inactive
same,outcome,[9],inactive
same,outcome,[10],inactive
same,Potency,[11],37.6 µM (active)
same,activation,[12],-0.945% (inactive)
same,Potency,[13],inactive
CCCC[N+](=O)[O-],Potency,[14],> 92 µM (inactive)
same,Potency,[1],> 92 µM (inactive)
same,Potency,[2],inactive
same,Potency,[15],inactive
same,Potency,[16],inactive
same,Potency,[4],inactive
same,activation,[5],-0.886% (inactive)
same,outcome,[17],inactive
same,outcome,[18],inactive
same,outcome,[9],inactive
same,outcome,[10],inactive
same,Potency,[11],inactive
same,activation,[12],-0.304% (inactive)
same,Potency,[13],inactive
COP(=S)(OC)SCn1nnc2ccccc2c1=O,Potency,[2],inactive
same,Potency,[4],inactive
same,outcome,[6],inactive
same,outcome,[18],inactive
same,outcome,[10],inactive
Cc1cc(N=Nc2ccccc2C)ccc1N,Potency,[14],> 92 µM (inactive)
same,Potency,[1],> 92 µM (inactive)
same,Potency,[15],inactive
same,activation,[5],-3.42% (inactive) and -2.58% (inactive)
same,activation,[19],-7.11% (inactive)
same,outcome,[6],inactive
same,max response,[7],-21.5%
same,outcome,[8],inactive
same,outcome,[18],inactive
same,outcome,[9],inactive
same,Potency,[11],1.88 µM (active) and 4.86 µM (active)
Cc1cc(C)cc(OP(=O)(Oc2cc(C)cc(C)c2)Oc2cc(C)cc(C)c2)c1,Potency,[14],> 92 µM (inactive)
same,Potency,[1],> 92 µM (inactive)
same,Potency,[16],inactive
same,Potency,[3],31.6 µM (active)
same,activation,[5],0.362% (inactive)
same,activation,[19],-3.84% (inactive)
same,outcome,[17],inactive
same,Potency,[20],inactive
same,outcome,[9],inactive
Clc1cccc(Cl)c1,Potency,[2],inactive
same,Potency,[16],inactive
same,Potency,[3],inactive
same,activation,[19],-3.34% (inactive)
same,outcome,[17],inactive
same,max response,[7],20.6%
same,outcome,[8],inactive
same,outcome,[18],inactive
same,outcome,[10],inactive
same,activation,[12],-1.17% (inactive)
Oc1c(Cl)c(Cl)cc(Cl)c1Cl,Potency,[2],inactive
same,Potency,[3],inactive
same,activation,[5],3.3% (inactive)
same,max response,[7],-31%
same,outcome,[8],inactive
same,outcome,[18],inactive
same,Potency,[11],66.8 µM (active)
Nc1ccc(Cc2ccc(N)c(Cl)c2)cc1Cl,Potency,[14],> 92 µM (inactive)
same,Potency,[1],> 92 µM (inactive)
same,Potency,[2],inactive
same,Potency,[4],inactive
same,activation,[19],-1.55% (inactive)
same,outcome,[18],inactive
same,Potency,[20],39.8 µM (active)
same,outcome,[9],inactive
same,outcome,[10],inactive
same,Potency,[13],inactive
Brc1ccc(Oc2ccc(Br)cc2Br)c(Br)c1,Potency,[1],> 92 µM (inactive)
same,Potency,[16],inactive
same,Potency,[3],inactive
same,Potency,[4],inactive
same,activation,[5],-1.06% (inactive)
same,Potency,[20],inactive
same,outcome,[9],inactive
same,outcome,[10],inactive
same,activation,[12],0.581% (inactive)
